The source of these data is PubChem BioAssay (NCI).

About 79,000 compounds went through this panel and 15% of them were active in at least one assay; those are over-represented in the sample as a whole. Calls of active or inactive are those of the source. Cut-off read from the data, not from the text of the source: active = growth inhibition above about 70%; inactive = the rest.

The test can be described thus: NCI Yeast Anticancer Drug Screen. Data for the mlh1 rad18 strain (AID 175). The note with it: S. cerevisiae mlh1 rad18 strain growth inhibition; at 50.0 µM; active compounds read high. On the procedure: Growth inhibition of yeast strains with defined genetic alterations is measured as a screen for potential anti-cancer activity. Selected strains with alterations in DNA damage repair or cell cycle control were exposed to compounds and growth inhibition was measured relative to vehicle treated controls. The strain used in this assay is mlh1 rad18
Consider `CCCCCCCCCCNP(=O)(Oc1ccccc1)Oc1ccccc1`, for which the growth inhibition was -23.9% (inactive).

Take `Cc1cc(NC(=O)CCc2ccc(N)cc2)ccc1S(=O)(=O)F`: the growth inhibition was 95.2% (active).

Consider `C/C=C(\C)C1(CC)C(=O)NC(=O)N(C)C1=O` (stereo not given), for which the growth inhibition was -5.95% (inactive).

As to `O=c1oc2cc(O)ccc2c(O)c1C(c1ccc2ccccc2c1)c1c(O)c2ccc(O)cc2oc1=O`, the growth inhibition was -17.4% (inactive).

Turning to `CC(=O)C(I)C(C)=O.[Cr]`, the growth inhibition is 5.4% (inactive).

With `CN(C(=O)CCl)c1ccccc1`, the growth inhibition is 26.9% (inactive).

With `CN(C)CCCc1c[nH]c2ccccc12`, the growth inhibition was 8.25% (inactive).

Take `NC(CCSCCF)C(=O)O` (stereo not given): the growth inhibition is 35% (inactive).

On to `NCC(O)CSP(=O)(O)O` (stereo not given), for which the growth inhibition is -0.6% (inactive).

In the case of `N#Cc1ccc(Cl)cc1`, the growth inhibition is 7.9% (inactive).

In the case of `CC[As](=O)(O)c1ccc(OC)c(I)c1`, the growth inhibition was 0.75% (inactive).

Turning to `CC1N=C(c2ccccc2)C2(c3ccccc3)C(C)N12` (stereo not given), the growth inhibition was 5.85% (inactive).

Take `C[C@H](O)CCC(=O)c1ccoc1`: the growth inhibition was -14.1% (inactive).

Turning to `O=C([O-])c1ccccc1[SH2+].[Cr+3].[NH-]CC[NH-].[NH-]CC[NH-].[O-][Cl+3]([O-])([O-])O`, the growth inhibition was -26.4% (inactive).

As for `Nc1cc(S(=O)(=O)O)cc2cc(S(=O)(=O)O)c(N=Nc3ccc([As]=O)cc3)c(O)c12` (stereo not given), the growth inhibition was -5.3% (inactive).

Consider `O=C(O)c1c(Cl)n(Cc2cc(Cl)ccc2Cl)c2ccccc12`, for which the growth inhibition is 22.2% (inactive).

Regarding `O=C(CCBr)Nc1ccc(Cl)cc1C(=O)c1ccccc1`, the growth inhibition was -5.95% (inactive).

For `C[C@]12CCC(=O)C=C1CC[C@@H]1[C@@H]2CC[C@]2(C)C(=O)[C@H](n3ccnc3)C[C@@H]12`, the growth inhibition is 5.65% (inactive).

Consider `CCOP(=O)(CCP(=O)(OCC)OCC)OCC.C[CH2][Sn]([Cl])([Cl])[CH2]C`, for which the growth inhibition is 41% (inactive).

With `[N-]=[N+]=C1C(=O)NN=C1c1ccccc1`, the growth inhibition is 12.8% (inactive).

On to `C#[C][Sn]([CH2]CCC)([CH2]CCC)[CH2]CCC`, for which the growth inhibition is 99.2% (active).

Consider `CC(C)N(C(C)C)[PH+]1O[PH+](N(C(C)C)C(C)C)O[PH+](N(C(C)C)C(C)C)O[PH+](N(C(C)C)C(C)C)O[PH+](N(C(C)C)C(C)C)O1.[C-]#[O+].[C-]#[O+].[C-]#[O+].[C-]#[O+].[C-]#[O+].[C-]#[O+].[C-]#[O+].[Cr].[Cr]` (stereo not given), for which the growth inhibition was -3.8% (inactive).

With `O=C(O)CCCc1ccc(N(CCCl)OCCCl)cc1`, the growth inhibition is -0.25% (inactive).

`CN1CCOP(=O)(Oc2ccccc2)N1` (stereo not given): the growth inhibition was -16.1% (inactive).

For the compound `CC(=O)OC1CCC2(C)C(CCC3C2CCC2(C)C(c4ccc(=O)oc4)C(OC(C)=O)CC32O)C1` (stereo not given), the growth inhibition was -0.5% (inactive).

As to `CCCCOP(=O)(OCCCC)Oc1ccc2ccccc2c1`, the growth inhibition is 95.4% (active).

As for `[C-]#[O+].[C-]#[O+].[C-]#[O+].[CH3][Sn]([c]1ccccc1)[c]1ccccc1.[W].[c-]1[c-][c-][cH-][c-]1`, the growth inhibition is 97.5% (active).

In the case of `O=C(CCN1CC=C(c2ccccc2)CC1)NCc1ccccc1`, the growth inhibition was 8.55% (inactive).

Regarding `CCOP(=O)(O)OCC`, the growth inhibition is -49.9% (inactive).

For `CC(C)=CCN=C(N)N`, the growth inhibition is -28.7% (inactive).

`C[C@@]1(C(=O)c2ccccc2)N(c2ccccc2)[C@@]1(C)C(=O)c1ccccc1`: the growth inhibition is 32.4% (inactive).

For the compound `O=P(O)(O)SP(=O)(O)O.[Mn]`, the growth inhibition is -16.1% (inactive).

Consider `Cc1ccc2c(c1)C(=S)N1CSCC1c1nncn1-2` (stereo not given), for which the growth inhibition was 35.8% (inactive).

Consider `O=C(NCCO)c1cc([N+](=O)[O-])cc([N+](=O)[O-])c1`, for which the growth inhibition is 3.4% (inactive).

Turning to `O=C(NC1CCCCC1)C(Cl)(Cl)Cl`, the growth inhibition was -5.2% (inactive).

Consider `CCC1(O)N=C(c2ccccc2)c2ccccc2-n2cccc21` (stereo not given), for which the growth inhibition was 6.5% (inactive).

In the case of `C=Cn1nnnc1N`, the growth inhibition was 4.5% (inactive).

As for `Cc1ccc(C(=O)Nc2ccc(CP(=O)(O)O)cc2)cc1NC(=O)Nc1cc(C(=O)Nc2ccc(CP(=O)(O)O)cc2)ccc1C`, the growth inhibition was 7.45% (inactive).

On to `O=C(O)CP(=S)(S)c1ccccc1` (stereo not given), for which the growth inhibition was -39.5% (inactive).

For `CN(C)c1ccccc1`, the growth inhibition was 2.65% (inactive).
